Activity calls are given as the source filed them. Rule for the calls: active = hit-call score of the fitted dose curve at least 0.9, where 1 is the maximum; inactive = score below 0.9.

The nature of one assay: CEETOX_H295R_OHPROG: CeeTox H295R High-throughput Steroidogenesis Assay for OH-Progesterone (OHPROG) (AID 2283435).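 For AC50: human adrenal H295R cells primed 48 h with 10 µM forskolin; 17alpha-hydroxyprogesterone secreted into medium measured by HPLC-MS/MS.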 The settings on record: actives raise or lower the signal. In a few lines:
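HPLC-MS/MS quantification of 17alpha-hydroxyprogesterone secreted by H295R cells after 48 h chemical exposure, following 48 h 10 uM forskolin prestimulation. Gain or loss of signal fitted relative to DMSO. Viability checked by MTT in the same wells.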
Turning to `O=C(O)C[C@H](O)C[C@H](O)/C=C/c1c(C2CC2)nc2ccccc2c1-c1ccc(F)cc1`, the half-maximal activity concentration (AC50) is 0.0582 µM (active).
Take `COc1cc2ncnc(Nc3cccc(Cl)c3)c2cc1OC`: the outcome was inactive.
Still for that read-out and setting: the value for `CC1(C)[C@H](C(=O)OCc2cccc(Oc3ccccc3)c2)[C@@H]1C=C(Cl)Cl` was “inactive”.
On the same count and under the same terms, the result for `Cc1cccc(C)c1C` reads “inactive”.
With `Nc1cc([N+](=O)[O-])ccc1Cl`, the AC50 was 39.3 µM (active).
`C=CC(C)(C)O`: the outcome was inactive.
In the case of `Nc1ccc(F)c([N+](=O)[O-])c1`, the AC50 was 37.7 µM (active).
On the same count and under the same terms, the value for `C#C[C@]1(O)CC[C@H]2[C@@H]3CCC4=Cc5oncc5C[C@]4(C)[C@H]3CC[C@@]21C` was 0.871 µM (active).
Same read-out and setting: the result for `CC(C)=CCCC(C)=CCCC(C)=CCO` reads 31.5 µM (active); that for `O=c1cc(-c2ccccc2)oc2cc(O)cc(O)c12`, 16.6 µM (active).
As for `CSc1nc(NC2CC2)nc(NC(C)(C)C)n1`, the molecule was classed as inactive.
The same measure, in the same setting: the result for `Cc1ccc2n[nH]nc2c1` reads “inactive”.

A further assay in a line: CEETOX_H295R_ANDR: CeeTox H295R High-throughput Steroidogenesis Assay for Androstenedione (ANDR) (AID 2283436). The settings on record: actives raise or lower the signal. In a few lines:
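Medium from 48 h chemical-treated H295R adrenal cells was extracted with MTBE and androstenedione measured by LC-MS/MS. Activity was fit in both directions relative to DMSO. Cytotoxic concentrations were re-tested after dilution until MTT viability reached ≥70%.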
`O=C(O)C[C@H](O)C[C@H](O)/C=C/c1c(C2CC2)nc2ccccc2c1-c1ccc(F)cc1`: the concentration at half-maximal activity (AC50) is 0.0768 µM (active).
On to `COc1cc2ncnc(Nc3cccc(Cl)c3)c2cc1OC`, for which the result was inactive.
Same read-out and setting: the result for `CC1(C)[C@H](C(=O)OCc2cccc(Oc3ccccc3)c2)[C@@H]1C=C(Cl)Cl` reads “inactive”; that for `Nc1cc([N+](=O)[O-])ccc1Cl`, “inactive”.
The same measure, in the same setting: the result for `C=CC(C)(C)O` reads “inactive”.
Still for that read-out and setting: the result for `O=c1cc(-c2ccccc2)oc2cc(O)cc(O)c12` reads “inactive”.

The next assay is described as follows: CEETOX_H295R_CORTIC: CeeTox H295R High-throughput Steroidogenesis Assay for Corticosterone (CORTIC) (AID 2283437).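 For AC50: human H295R adrenal cells prestimulated with forskolin before chemical exposure.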 The settings on record: actives raise or lower the signal. In a few lines:
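Medium corticosterone was quantified by tandem mass spectrometry following 48 hours of chemical exposure (0.1% DMSO) in human H295R cells previously stimulated 48 hours with 10 uM forskolin. Viability checked by MTT; chemicals diluted and retested when viability fell below 70%.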
For the molecule `O=C(O)C[C@H](O)C[C@H](O)/C=C/c1c(C2CC2)nc2ccccc2c1-c1ccc(F)cc1`, the AC50 is 0.0418 µM (active).
For `COc1cc2ncnc(Nc3cccc(Cl)c3)c2cc1OC`, the result was inactive.
The same measure, in the same setting: the result for `CC1(C)[C@H](C(=O)OCc2cccc(Oc3ccccc3)c2)[C@@H]1C=C(Cl)Cl` reads “inactive”; that for `Cc1cccc(C)c1C`, “inactive”; that for `Nc1cc([N+](=O)[O-])ccc1Cl`, “inactive”.
For the molecule `C=CC(C)(C)O`, the molecule was called inactive.
Consider `Nc1ccc(F)c([N+](=O)[O-])c1`, for which the outcome was inactive.
Consider `C#C[C@]1(O)CC[C@H]2[C@@H]3CCC4=Cc5oncc5C[C@]4(C)[C@H]3CC[C@@]21C`, for which the AC50 is 14.5 µM (active).
Consider `O=c1cc(-c2ccccc2)oc2cc(O)cc(O)c12`, for which the AC50 was 5.66 µM (active).
For `Cc1ccc2n[nH]nc2c1`, the outcome was inactive.

What is called AC50 is the midpoint of the concentration-response curve, whichever way the signal moves.

Values taken from PubChem BioAssay (EPA / NIEHS).
